A selection: hits, their analogues and other compounds. The true share with any hit is near 1.4%.
AID504770 – E. coli YBA685 growth inhibition, screen for V. cholerae RctB inhibitors | z-score (test concentration not listed) | 130,000 compounds, 0.27% hits | E. coli YBA685 rctB-dependent plasmid, OD600 growth, 3 h; active compounds read low; in the data active = z-score below about -2, passing the limit was not always enough
Mtb MenB inh – inhibitors of Mycobacterium tuberculosis MenB enzyme. P9WNP5. MenB enzyme assay, absorbance read-out. inhibition, % (test concentration not listed). 100,000 compounds, 0.43% hits. AID 540299; in the data active = inhibition above about 21%, passing the limit was not always enough
Mtb MbtI inh – MbtI salicylate synthase inhibition. purified MbtI enzyme, fluorescence intensity read-out. 100,000 compounds, 0.89% hits. inhibition, % (concentration not given with the values); in the data active = inhibition mostly above about 56%, no sharp cut-off; inactive = mostly below about 77%
Polio RdRp inh – inhibitors of poliovirus RNA polymerase binding and polymerization; poliovirus polymerase elongation, fluorescence polarization; active compounds read low; P03300; 150,000 compounds, 0.66% hits; % elongation, % (compound at 16.7 µg/mL); in the data active = % elongation below about 90%
Target sequence (P03300 1749-2209 limits assumed): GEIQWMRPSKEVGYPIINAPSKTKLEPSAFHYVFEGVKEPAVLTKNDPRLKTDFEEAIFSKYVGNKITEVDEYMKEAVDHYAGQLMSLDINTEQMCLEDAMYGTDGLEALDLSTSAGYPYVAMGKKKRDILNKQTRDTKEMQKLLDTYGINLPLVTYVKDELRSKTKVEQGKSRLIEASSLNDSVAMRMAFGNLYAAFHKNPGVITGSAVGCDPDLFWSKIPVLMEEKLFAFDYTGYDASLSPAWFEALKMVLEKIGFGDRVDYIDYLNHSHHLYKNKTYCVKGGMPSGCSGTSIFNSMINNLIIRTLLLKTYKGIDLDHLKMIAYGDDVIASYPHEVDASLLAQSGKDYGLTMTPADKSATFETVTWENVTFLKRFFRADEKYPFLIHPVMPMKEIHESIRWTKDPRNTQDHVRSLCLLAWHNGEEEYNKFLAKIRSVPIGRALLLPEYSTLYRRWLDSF
* hit, by the source's call.

CN1/C(=C/C=C(C#N)C#N)C=Cc2ccccc21 was read as AID504770 -0.8, Mtb MenB inh -13.3, Mtb MbtI inh -7.2 and Polio RdRp inh 104.0.
`Cc1ccc(Cl)cc1NC(=O)C1=NCCN1` gave AID504770 0.05, Mtb MenB inh -48.9, Mtb MbtI inh -0.4 and Polio RdRp inh 73.0*.
COc1cc2ccc(=O)oc2c(OC2OC(CO)C(O)C(O)C2O)c1O (stereo not drawn) was read as AID504770 -0.15, Mtb MenB inh -36.0 and Polio RdRp inh 103.0.
CCOc1ccc(N2C(=O)CC(NCCNC(=O)c3ccc(Cl)cc3)C2=O)cc1 (stereo not drawn) was read as AID504770 0.85, Mtb MenB inh 26.9*, Mtb MbtI inh 4.8 and Polio RdRp inh 102.0.
Screening CCCC(=O)Oc1c(Sc2ccccc2)c(C)nn1-c1ccccc1 returned Mtb MbtI inh 57.9*.
S=C(NCCCn1ccnc1)Nc1ccccc1 was read as AID504770 -0.5, Mtb MenB inh -8.1, Mtb MbtI inh 4.9 and Polio RdRp inh 23.0*.
CC(=O)N1C(=O)/C(=C2\SC(=S)N(C(C)C(=O)O)C2=O)c2ccccc21 (stereo not drawn) was read as AID504770 1.7, Mtb MenB inh 33.8*, Mtb MbtI inh 8.9 and Polio RdRp inh 103.0.
For CCOC(=O)c1ccc(N=Cc2ccc(CC)cc2)cc1 the results were AID504770 -0.15, Mtb MenB inh 6.6 and Polio RdRp inh 97.0.
Screening CCC(C)NC(=O)c1nc2c(nnn2Cc2ccccc2Cl)c(=O)[nH]1 (stereo not drawn) returned AID504770 -0.2, Mtb MenB inh -12.2, Mtb MbtI inh -1.2 and Polio RdRp inh 104.0.
For Cc1ccc(S(=O)(=O)N(C)c2nc3ccccc3nc2SCC#N)cc1 the results were AID504770 -0.2, Mtb MenB inh -46.5, Mtb MbtI inh 97.8* and Polio RdRp inh 97.0.
CCCn1cc(C(=O)O)c(C)n1 was read as AID504770 -0.15 and Mtb MbtI inh -4.3.
CCN(CC)c1cc(-c2cccs2)nc(SCC(=O)c2cccs2)c1C#N was read as AID504770 1.9, Mtb MenB inh -4.7 and Polio RdRp inh 77.0*.
C=CCNC(=O)c1ccc(Cl)c(Cl)c1 was read as AID504770 -0.65, Mtb MenB inh -51.6, Mtb MbtI inh 2.5 and Polio RdRp inh 106.0.
Screening O=C(c1ccccc1)c1ccc(C(=O)c2ccccc2)cc1 returned AID504770 -0.4, Mtb MenB inh 0.7 and Polio RdRp inh 82.0*.
Screening O=C(Cc1ccccc1)Nc1sc2c(c1C(=O)Nc1ccc(Cl)cc1)CCCC2 returned Polio RdRp inh 71.0*.
For OC(COCC1CC=CCC1)CN(Cc1ccccc1)Cc1ccccc1 (stereo not drawn) the results were AID504770 -0.6, Mtb MenB inh -23.8 and Polio RdRp inh 86.0*.
Screening CC(C)(Oc1ccccc1OC(=O)c1ccccc1)C(=O)CBr returned AID504770 0, Mtb MbtI inh 61.5* and Polio RdRp inh 102.0.
Screening Cc1ccc(NC(=O)Sc2ccc(Cl)cc2)cc1 returned AID504770 0.45, Mtb MenB inh -12.7, Mtb MbtI inh 57.0* and Polio RdRp inh 96.0.
`O=C1c2ccccc2C(=O)C1c1cc(=O)[nH]c2ccccc12` gave AID504770 -0.65, Mtb MenB inh -167.7, Mtb MbtI inh 6.0 and Polio RdRp inh 87.0*.
`CCC(C)CCCCC(=O)NC(CCN)C(=O)NC(C(=O)NC(CCN)C(=O)NC1CCNC(=O)C(C(C)O)NC(=O)C(CCN)NC(=O)C(CCN)NC(=O)C(CC(C)C)NC(=O)C(Cc2ccccc2)NC(=O)C(CCN)NC1=O)C(C)O` (stereo not drawn) gave AID504770 -5.2*, Mtb MenB inh -11.9, Mtb MbtI inh -13.2 and Polio RdRp inh 99.0.
For Cc1ccc(C(=O)Nc2cccc(O)c2)cc1 the results were AID504770 -2.35*, Mtb MenB inh -1.2, Mtb MbtI inh 7.6 and Polio RdRp inh 100.0.
COC(=O)C(C#N)c1nc2ccccc2nc1Cl (stereo not drawn) was read as AID504770 -0.3, Mtb MenB inh -24.2, Mtb MbtI inh -0.1 and Polio RdRp inh 83.0*.
`Cc1nn(-c2ccccc2Cl)c(Cl)c1C=Nc1cc(Cl)ccc1C#N` gave AID504770 -0.5, Mtb MenB inh -39.5, Mtb MbtI inh -13.9 and Polio RdRp inh 105.0.
Screening Nc1nc(NS(=O)(=O)c2ccccc2)ns1 returned AID504770 -2.9*.
O=C(O)CCCC(=O)c1ccccc1 was read as AID504770 0.25, Mtb MenB inh -11.7, Mtb MbtI inh 4.3 and Polio RdRp inh 96.0.
For Cc1ccc(S(=O)(=O)N(C)c2ccccc2)cc1 the results were AID504770 -0.5, Mtb MenB inh -24.1, Mtb MbtI inh 11.4 and Polio RdRp inh 101.0.
Screening CS(=O)(=O)c1nc2ccccc2s1 returned AID504770 0.35, Mtb MenB inh 6.9 and Polio RdRp inh 89.0*.
CC(Oc1cccc(Cl)c1)C(=O)N(C)Cc1nc2ccccc2c(=O)[nH]1 (stereo not drawn) was read as AID504770 -0.15, Mtb MenB inh -10.1, Mtb MbtI inh -5.5 and Polio RdRp inh 100.0.
`CC(C)(C)OC(=O)N1CCN(S(=O)(=O)c2ccc(Cl)cc2)CC1` gave AID504770 -0.55.
`O=C1c2ccccc2C(=O)C1c1ccc(OC(F)F)cc1` gave AID504770 -0.05, Mtb MenB inh -10.0, Mtb MbtI inh 79.5* and Polio RdRp inh 96.0.
O=c1c(=NO)c(=O)c2ccccc12 was read as AID504770 2.25, Mtb MenB inh -16.4, Mtb MbtI inh 15.7 and Polio RdRp inh 32.0*.
For Fc1cccc2c1CNC(=S)N2 the results were AID504770 -1.3, Mtb MenB inh -18.3, Mtb MbtI inh 81.7* and Polio RdRp inh 100.0.
Screening CC(C)(C)NC(=O)Cn1nc(-c2cc3c(s2)CCCC3)oc1=O returned AID504770 0.05, Mtb MenB inh 7.1, Mtb MbtI inh -5.8 and Polio RdRp inh 101.0.
`CSc1ncc(/C=C2/C(=O)NC(=O)N(C3CCCCC3)C2=O)cn1` gave AID504770 -0.3, Mtb MenB inh -37.6, Mtb MbtI inh 71.0* and Polio RdRp inh 100.0.
`O=C1c2cccnc2C(=O)N1CCc1ccc(S(=O)(=O)NC2CCCCCC2)cc1` gave AID504770 0.75, Mtb MenB inh -30.1, Mtb MbtI inh -1.6 and Polio RdRp inh 104.0.
N#C/C(C(=O)NCc1ccco1)=c1/s/c(=C/c2ccncc2)c(=O)n1-c1ccccc1 was read as AID504770 1, Mtb MenB inh 0.0 and Mtb MbtI inh 8.8.
Screening COc1cc(OC)c(C(=S)N2CCN(CCO)CC2)cc1OC returned AID504770 -0.1, Mtb MenB inh -9.0, Mtb MbtI inh 16.8 and Polio RdRp inh 99.0.
`CCC1=C(C(=O)OC)C(c2ccc(Cl)cc2)n2ncnc2N1` (stereo not drawn) gave AID504770 -0.2, Mtb MenB inh -0.8 and Mtb MbtI inh 3.9.
N#Cc1cc2c(nc1SCC(=O)c1ccccc1)CCC2 was read as AID504770 0.95, Mtb MenB inh -9.6, Mtb MbtI inh 6.8 and Polio RdRp inh 103.0.
For CC1CCN(CCCNC(=O)c2cn(C)c3ccc(S(=O)(=O)N(C)C4CCCCC4)cc3c2=O)CC1 the results were Polio RdRp inh 108.0.
For CCn1cc(C(=O)O)c(=O)c2cc(F)c(N3CCN(C(=O)c4ccc(F)cc4)CC3)cc21 the results were AID504770 -3.65*, Mtb MenB inh -18.7, Mtb MbtI inh -94.0 and Polio RdRp inh 102.0.
